Inconclusive results are not listed. Active and inactive are the calls of the source. Calls follow the shape of the dose curve; as a rule, active = well fitted cell-killing curve with a large enough effect in the repeat runs; inconclusive = weak or mixed curves, or effect the other way; inactive = flat fitted curve, though single readings scatter.
Experiment: qHTS RealTime-Glo MT Cell Viability Assay in HEK293 cells - 24 hour (AID 1224886); also: nearly all actives have a fitted effect of over 50% in size; as to activity change, negative = cytotoxicity: top concentration of the series differs between compounds
Settings: RealTime-Glo luminescence; series mostly up to 76.8 µM; activity change, negative = cytotoxicity: at the top concentration
Description: National Center for Advancing Translational Sciences [NCATS]
NIH Chemical Genomics Center [NCGC]
U.S. Environmental Protection Agency [EPA]
National Institutes of Environmental Health Sciences [NIEHS]
National Toxicology Program [NTP]
U.S. Food and Drug Administration [FDA]
Measure of cell viability is critical in the cell-base assay. Analysis of cell viability is necessary for the characterization of cell responses to cytotoxic drugs and environmental stress. A RealTime-Glo MT Cell Viability Assay to monitor cell viability in real time of continues cell culture during 40 hours of compound treatment was used to screen Tox21 10K library compounds in Hek293 cells. The RealTime-Glo MT Cell Viability Assay is a nonlytic, homogeneous, bioluminescent method to measure cell viability in real time using a simple, plate-based method. The assay involves adding NanoLuc luciferase and a cell-permeant prosubstrate to cells in culture. Viable cells reduce the proprietary prosubstrate to generate a substrate for NanoLuc luciferase. This substrate diffuses from cells into the surrounding culture medium, where it is rapidly used by the NanoLuc Enzyme to produce a luminescent signal. The signal correlates with the number of viable cells, making the assay well suited for cytotoxicity studies.
Tox21 Assay Protocol Summary:
The mixture of Hek293 cell suspension and reagents were dispensed at 600cells/6 ul/well in 1536-well tissue culture treated black solid bottom plates using a Multidrop dispenser. After the assay plates were incubated at a 37 C/5% CO2 incubator for 5 hours, 23 nL of compounds dissolved in DMSO, positive and negative controls was transferred to the assay plate by a pintool work station. The plates were incubated at 37 C for 40 hours. The luminescence intensity were measured at 0h, 8h, 16h, 24h, 32h and 40h time points using ViewLux plate reader during compound treatment.
% is scaled to controls: 0 for no effect and ±100 for the full control effect; potency is read from the fitted curve at half-maximal effect.

SMILES	activity change, negative = cytotoxicity	Potency
Cc1cccc2nccnc12	0.489% (inactive)	
N[C@@H](CCC(=O)N[C@@H](CS)C(=O)NCC(=O)O)C(=O)O	7.83% [at 15.8 µM] (inactive)	
O=C(O)Cc1ccc(Cl)cc1Cl	9.28% (inactive)	
O=S(O)(O)=S	1.38% [at 6.97 µM] (inactive)	
Oc1ccccc1-c1nnco1	1.33% [at 35.3 µM] (inactive)	
CN1C(C)(C)CCCC1(C)C	0.0976% [at 35.3 µM] (inactive)	
C=C(C)C(=O)OCC(C)(C)COC(=O)C(=C)C	2.14% (inactive)	
O=C(OCC(O)CO)c1ccccc1Nc1ccnc2c(C(F)(F)F)cccc12 (stereo not given)		4.77 µM (active)
CC(N)C(=O)OC(C)(C)Cc1ccc(Cl)cc1 (stereo not given)	-11.3% [at 35.3 µM] (inactive)	
COC(=O)CCc1ccc(OCC(O)CNC(C)C)cc1 (stereo not given)	6.62% [at 35.3 µM] (inactive)	
Cc1[nH]cnc1-c1ccc(Cl)cc1	-0.652% [at 35.3 µM] (inactive)	
BrCc1cccc(Oc2ccccc2)c1	-0.28% (inactive)	
OCCC(F)(F)C(F)(F)C(F)(F)C(F)(F)C(F)(F)C(F)(F)C(F)(F)C(F)(F)F	27.1% (inactive)	
C[C@@H]1O[C@@H](O[C@@H]2[C@@H](O)[C@H](OCCc3ccc(O)c(O)c3)O[C@H](CO[C@@H]3O[C@H](CO)[C@@H](O)[C@H](O)[C@H]3O)[C@H]2OC(=O)/C=C/c2ccc(O)c(O)c2)[C@H](O)[C@H](O)[C@H]1O	-22.2% (inactive)	
Nc1cccc(O)c1	6.77% (inactive)	
CCC(C)NC(N)=O (stereo not given)	-0.441% (inactive)	
C=C(C)C(=O)OCc1ccccc1	0.633% (inactive)	
Nc1ccc2cc(S(=O)(=O)O)cc(O)c2c1	-2.6% (inactive)	
O=C(O)c1ccc(Cl)cc1Cl	11.4% (inactive)	
CC(C)N(c1ccccc1)C(C)C	7.32% (inactive)	

SMILES	activity change, negative = cytotoxicity	Potency
Nc1ncnc(Nc2ccccc2)n1	0.889% [at 35.3 µM] (inactive)	
CCOc1cc([N+](=O)[O-])c(OCC)cc1N1CCOCC1		15.5 µM (active)
CCC(C)(CCC(C)C)C(=O)O (stereo not given)	7.77% (inactive)	
CCCCNc1ccc(C(=O)OCCN(C)C)cc1	-3.5% [at 35.3 µM] (inactive)	
COc1ccc(OC)c(Cl)c1	10.5% (inactive)	
O=C(O)C(=O)Cc1ccccc1	15.5% (inactive)	
O=C(c1ccc(O)cc1)c1ccc(O)c(O)c1O	-12.4% (inactive)	
NC(CO)C(=O)NNCc1ccc(O)c(O)c1O (stereo not given)	1.03% [at 35.3 µM] (inactive)	
CC[C@H](C)C(=O)O[C@H]1C[C@H](O)C=C2C=C[C@H](C)[C@H](CC[C@@H](O)C[C@@H](O)CC(=O)O)[C@H]21	8.12% (inactive)	
C=CC(OCC)OCC	5.06% (inactive)	
NCCS	5.44% [at 35.3 µM] (inactive)	
CCCCCCCCSCC	18.6% (inactive)	
On1nnc2ccccc21	-0.762% (inactive)	
Cc1ccc2c(c1)OCC(=O)CO2	-1.87% (inactive)	
C[C@@H](O)[C@H]1C(=O)N2C(C(=O)O)=C(SCCN=CN)C[C@H]12	1.43% [at 35.3 µM] (inactive)	
CC(C)(C)c1n[nH]c(=S)n(N)c1=O	1.37% (inactive)	
CC1(C)S[C@@H]2[C@H](N=CN3CCCCCC3)C(=O)N2[C@H]1C(=O)O	10.1% [at 35.3 µM] (inactive)	
COCCOCCOCCOCCOCCO	-1.93% (inactive)	
Cc1ccsc1/C=C/C1=NCCCN1C	1.01% [at 35.3 µM] (inactive)	
CCCC/C=C\CCCCCCCCCC=O	-13.1% (inactive)	
